Potency data for 28 molecules are collected here from PubChem BioAssay (Tox21).

Several values for one entry are separate records, joined by “and”; a condition that tells them apart may be missing. Equal values may be shown once. Inconclusive results are not listed. Some compounds were tested as several samples or in several runs, with calls that do not always agree. Activity calls are given as the source filed them. Unless noted, calls come from the whole dose curve; as a rule, active = well fitted curve in the direction sought with a large enough effect in the repeat runs; inconclusive = weak or mixed curves; inactive = no such curve, though single readings can be large; an effect the other way counts as inactive or inconclusive.

Assay [1] in a line: qHTS assay to identify aromatase inhibitors - cell viability counter screen (AID 743084).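 Note: cells stimulated with testosterone during compound exposure; nearly all actives have a fitted effect of over 55% in size.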 Note: potency is the fitted concentration of half-maximal effect. In general terms: In qHTS, concentration-response curves come from the screen itself.
The target in assay [2] is Aryl hydrocarbon receptor (Homo sapiens) (UniProt P35869). The assay is described as follows: qHTS assay to identify small molecule that activate the aryl hydrocarbon receptor (AhR) signaling pathway (AID 743085).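 Note: HG2L7.5c1 human HepG2 liver cells with stably integrated DRE-driven firefly reporter; series mostly up to about 70 µM; nearly all actives have a fitted effect of over 15% in size.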 The method in brief: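 Luminescence (ONE-Glo) from a dioxin-responsive-element luciferase reporter in HG2L7.5c1 HepG2 cells after 24 hr compound exposure at 37C; viability measured by CellTiter-Fluor fluorescence beforehand.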

The nature of assay [3]: qHTS assay to identify small molecule that activate the aryl hydrocarbon receptor (AhR) signaling pathway - cell viability counter screen (AID 743086). Note: nearly all actives have a fitted effect of over 45% in size. Note: potency is the fitted concentration of half-maximal effect. The method in brief:
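HepG2-AhR-luc (HG2L7.5c1) cells, 4000/well, were preincubated 5 h at 37C, exposed to compound in qHTS format for 24 hr at 37C, then given CellTiter-Fluor for 30 min; viability was read as fluorescence in the reporter wells.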

Assay [4] is described as follows: qHTS assay to identify small molecule antagonists of the peroxisome proliferator-activated receptor gamma (PPARg) signaling pathway - cell viability counter screen (AID 743194). Note: nearly all actives have a fitted effect of over 55% in size. Note: potency is the fitted concentration of half-maximal effect. The conditions noted are these: Potency: co-treated with 50 nM rosiglitazone unless noted. The method in brief: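 PPARg-UAS-bla HEK293H cells were plated, rested 5 h at 37 C, then treated with compounds plus rosiglitazone (50 nM final) for 17 h at 37 C; viability was then read by CellTiter-Glo luminescence after 30 min at room temperature.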

The nature of assay [5]: qHTS assay for small molecule agonists of the antioxidant response element (ARE) signaling pathway (AID 743202; active = well fitted activation curve with a large enough effect in the signal ratio in the repeat runs, not every such curve was filed as active; the % refers to the signal ratio; note: potency is the fitted concentration of half-maximal effect). A digest of the protocol: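 Following a 16 h, 37 C exposure of reporter HepG2 cells (ARE-driven beta-lactamase, 2,000 cells/well) to compounds, FRET substrate was applied for 2 h at room temperature and fluorescence intensity recorded.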
Assay [6] can be described thus: qHTS assay for small molecule activators of the heat shock response signaling pathway - cell viability counter screen (AID 743209). Note: nearly all actives have a fitted effect of over 50% in size. Note: potency is the fitted concentration of half-maximal effect. The method in brief:
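Viability of HSE-bla HeLa cells is measured with CellTiter-Glo in the wells already used for the reporter read. Compound exposure lasts 5 h at 37 C, and luminescence is read after 30 min at room temperature.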

Assay [7] is described as follows: qHTS assay for small molecule activators of the heat shock response signaling pathway (AID 743210; active = well fitted activation curve with a large enough effect in the signal ratio in the repeat runs, with a control signal flat, not every such curve was filed as active; the % refers to the signal ratio; note: series mostly up to about 63 µM). A digest of the protocol:
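Heat shock element–beta-lactamase HeLa reporter cells; qHTS with compounds for 5 h at 37 C; detection by FRET substrate fluorescence after 2.5 h at RT.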

Assay [8] can be described thus: qHTS assay for small molecule agonists of the antioxidant response element (ARE) signaling pathway - cell viability counter screen (AID 743203; calls by dose curve; note: nearly all actives have a fitted effect of over 55% in size; note: potency is the fitted concentration of half-maximal effect). A digest of the protocol:
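Viability counter screen: stably transfected ARE-bla HepG2 line, 16 hrs compound exposure at 37C/5% CO2, ATP-based CellTiter-Glo luminescence measured in the reporter wells.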

Assay [9] concerns the target Peroxisome proliferator-activated receptor gamma (Homo sapiens) (UniProt P37231). Nature of the assay: qHTS assay to identify small molecule antagonists of the peroxisome proliferator-activated receptor gamma (PPARg) signaling pathway (AID 743191; calls by dose curve; note: nearly all actives have a fitted effect of over 30% in size; note: potency is the fitted concentration of half-maximal effect). The method in brief: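 GeneBLAzer PPARg UAS-bla HEK293H cells carrying a UAS-driven beta-lactamase reporter were plated at 3000 cells/well, preincubated 5 h at 37C, then given compound for 17 h at 37C; LiveBLAzer B/G FRET substrate was read after 1 h at room temperature.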

Peroxisome proliferator-activated receptor gamma (Homo sapiens), sequence (P37231 whole entry, looked up): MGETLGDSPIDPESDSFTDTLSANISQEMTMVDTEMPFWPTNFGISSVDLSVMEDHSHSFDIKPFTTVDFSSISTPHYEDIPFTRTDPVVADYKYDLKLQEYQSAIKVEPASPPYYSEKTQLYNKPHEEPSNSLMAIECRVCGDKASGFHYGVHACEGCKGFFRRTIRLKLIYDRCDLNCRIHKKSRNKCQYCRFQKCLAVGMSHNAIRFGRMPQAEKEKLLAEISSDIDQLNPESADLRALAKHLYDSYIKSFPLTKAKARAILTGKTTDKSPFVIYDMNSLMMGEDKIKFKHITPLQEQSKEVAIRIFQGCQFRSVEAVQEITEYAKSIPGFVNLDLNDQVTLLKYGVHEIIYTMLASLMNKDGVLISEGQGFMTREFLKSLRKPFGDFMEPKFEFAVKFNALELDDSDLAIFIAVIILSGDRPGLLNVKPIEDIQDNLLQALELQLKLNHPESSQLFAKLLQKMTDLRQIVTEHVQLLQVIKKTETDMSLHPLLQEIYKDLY
Aryl hydrocarbon receptor (Homo sapiens), sequence (P35869 whole entry, looked up): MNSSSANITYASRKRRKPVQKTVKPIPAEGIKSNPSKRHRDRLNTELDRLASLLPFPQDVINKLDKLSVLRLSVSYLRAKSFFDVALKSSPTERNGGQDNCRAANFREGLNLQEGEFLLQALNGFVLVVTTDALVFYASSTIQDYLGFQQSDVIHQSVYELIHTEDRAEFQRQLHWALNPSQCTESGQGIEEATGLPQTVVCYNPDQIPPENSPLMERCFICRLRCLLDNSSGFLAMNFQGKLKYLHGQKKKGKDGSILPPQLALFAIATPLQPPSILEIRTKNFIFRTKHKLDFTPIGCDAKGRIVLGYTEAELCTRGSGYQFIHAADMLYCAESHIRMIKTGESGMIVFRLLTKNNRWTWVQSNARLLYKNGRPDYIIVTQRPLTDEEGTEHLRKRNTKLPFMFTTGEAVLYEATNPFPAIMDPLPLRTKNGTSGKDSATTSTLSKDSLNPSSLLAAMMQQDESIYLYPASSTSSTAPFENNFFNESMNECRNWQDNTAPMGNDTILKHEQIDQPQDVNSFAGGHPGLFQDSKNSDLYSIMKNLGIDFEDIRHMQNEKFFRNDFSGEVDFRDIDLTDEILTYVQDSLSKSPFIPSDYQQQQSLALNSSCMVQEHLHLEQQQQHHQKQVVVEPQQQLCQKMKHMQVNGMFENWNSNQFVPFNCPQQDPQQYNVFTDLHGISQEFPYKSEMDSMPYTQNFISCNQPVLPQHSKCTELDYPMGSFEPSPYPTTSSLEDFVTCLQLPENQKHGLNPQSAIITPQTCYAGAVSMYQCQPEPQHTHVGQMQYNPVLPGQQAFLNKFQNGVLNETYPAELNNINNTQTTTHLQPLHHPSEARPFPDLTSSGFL

In the case of `[Cl-].[Cl-].[Cl-].[Yb+3]`, the Potency entry in assay [1], in assay [2], in assay [3], in [4], in assay [5] and in assay [6] was “inactive” throughout. The Potency result in assay [7] is “inactive”.
For the molecule `CCN(CC)CCc1c[nH]c2ccccc12`, the Potency entry in [1], in assay [2], in assay [3], in assay [4], in assay [8] and in [6] was “inactive” in each case.
For `Oc1cccc(Cl)c1Cl`, the Potency result in assay [1], in assay [2], in [3], in [4], in assay [5] and in assay [8] was “inactive” each time. Besides, the Potency entry in [6] and in assay [7] was “inactive” each time.
For `CC1CCCC1`, the Potency entry in assay [1], in assay [2], in assay [3], in assay [4] and in assay [8] was “inactive” in each case. Further, the Potency is 21.5 µM (active) in assay [9] and 12.1 µM (active) in [6].
On to `CC(O)C(=O)[O][Hg][c]1ccccc1` (stereo not given), for which the Potency in [1] is 1.09 µM (active); in [3], 4.86 µM (active); in [4] it was 436 nM (active); in assay [8], 686 nM (active); in [6] it was 1.95 µM (active). Besides, the Potency entry in [2] is “inactive”.
As for `CCc1cccc(C)c1N(C(=O)CCl)[C@@H](C)COC`, the Potency entry in assay [1], in [2], in assay [3], in [4], in assay [8] and in assay [6] was “inactive” in each case. Also, the Potency entry in assay [7] was “inactive”. Further, in [5], the Potency is 9.69 µM (active).
Take `Oc1cc(Cl)cc(Cl)c1`: the Potency result in [1], in [2], in [3], in assay [9], in assay [8] and in [7] was “inactive” each time.
Regarding `O=[N+]([O-])c1ccccc1-c1ccccc1`, the Potency entry in assay [1], in assay [2], in assay [3], in [9], in [4] and in assay [5] was “inactive” in each case. Moreover, the Potency result in [6] and in assay [7] was “inactive” throughout.
Turning to `CCCCCCCCCCCCCCn1cc[n+](C)c1`, the Potency is 8.65 µM (active) and 38.1 µM (active) in assay [1]; 34.4 µM (active) in [3]; 9.79 µM [setting not given] (active) and inactive in assay [4]; 24.4 µM (active) and 30.3 µM (active) and inactive in assay [8]; 19.5 µM (active) and 21.6 µM (active) and inactive in assay [6]. In addition, the Potency entry in assay [2] is “inactive”.
Turning to `N#CC(C#N)=NNc1cccc(Cl)c1`, the Potency in assay [1] was 9.69 µM (active); in [3], 15.4 µM (active); in assay [4], 490 nM (active); in assay [8], 27300 nM (active). Further, the Potency result in assay [2] was “inactive”.
As to `[O]=[Cr](=[O])([OH])[O][Cr](=[O])(=[O])[OH]`, the Potency entry in assay [1], in [2] and in assay [3] was “inactive” each time. The Potency in assay [4] was 3.93 µM (active) and 7.74 µM (active); in [8], 21.9 µM (active) and 30.6 µM (active); in assay [6] it was 39.3 µM (active) and 43.6 µM (active).
For the molecule `ClCBr`, the Potency result in assay [1], in assay [2], in [3], in assay [9], in assay [4] and in assay [8] was “inactive” each time. The Potency entry in assay [6] and in assay [7] was “inactive” in each case.
As to `Brc1cccc(-c2ccccc2)c1`, the Potency result in assay [1], in [2], in [3], in assay [4], in [5] and in [8] was “inactive” each time. For the same molecule, the Potency entry in assay [6] and in assay [7] was “inactive” each time.
For the molecule `CCOP(=S)(OCC)SC(CCl)N1C(=O)c2ccccc2C1=O` (stereo not given), the Potency entry in assay [1], in [2], in assay [3], in assay [4] and in [6] was “inactive” throughout. In addition, the Potency in assay [5] is 9.69 µM (active).
Consider `ClC1=C(Cl)[C@]2(Cl)[C@H]3[C@H]([C@@H]4C=C[C@H]3C4)[C@@]1(Cl)C2(Cl)Cl`, for which the Potency result in assay [1], in assay [2], in assay [3], in [5] and in assay [7] was “inactive” in each case. Moreover, the Potency was 49000 nM (active) in assay [4]; “inactive and 54.5 µM (active)” in assay [8]; “inactive and 24.5 µM (active)” in assay [6].
`CC(=O)[O-].CC(=O)[O-].O.O.O.[Pb+2]`: the Potency result in [1], in assay [2], in assay [3], in assay [4], in assay [8] and in [6] was “inactive” throughout.
`C[C@]12C/C(=C/O)C(=O)C[C@@H]1CC[C@@H]1[C@@H]2CC[C@@]2(C)[C@H]1CC[C@]2(C)O`: the Potency entry in assay [1], in assay [2], in assay [3], in assay [4] and in assay [6] was “inactive” each time. Moreover, the Potency in [5] was 5.96 µM (active).
As to `CC(=O)[O-].CC(=O)[O-].O.O.[Zn+2]`, the Potency entry in [1], in assay [2], in assay [3], in [4], in assay [5] and in assay [8] was “inactive” in each case. In addition, the Potency entry in assay [6] was “inactive”.
On to `CN(C)CCc1c[nH]c2ccccc12`, for which the Potency entry in [1], in [2], in assay [3], in assay [4] and in assay [8] was “inactive” in each case.
For the molecule `BrCCCBr`, the Potency entry in assay [1], in [2], in [3], in assay [4], in assay [5] and in assay [8] was “inactive” in each case. The Potency entry in assay [6] and in [7] was “inactive” each time.
Consider `BrCC(Br)(Br)Br`, for which the Potency result in [1], in assay [2], in assay [3], in [9] and in [6] was “inactive” throughout.
`CCCCCON=O`: the Potency entry in [1], in assay [2], in assay [3], in assay [9], in assay [4] and in assay [8] was “inactive” each time. The Potency entry in [6] and in assay [7] was “inactive” in each case.
As to `CC1CN1` (stereo not given), the Potency result in [1], in assay [2], in [3], in assay [4], in assay [5] and in assay [8] was “inactive” in each case. In addition, the Potency result in assay [6] and in assay [7] was “inactive” throughout.
In the case of `COP(=O)(OC)Oc1ccc([N+](=O)[O-])cc1`, the Potency entry in assay [1], in assay [2], in assay [3], in assay [8] and in [6] was “inactive” in each case. In assay [9], the Potency was 17.4 µM (active).
In the case of `[F][Sn]([c]1ccccc1)([c]1ccccc1)[c]1ccccc1`, the Potency was 3.06 µM (active) in [1], 3.86 µM (active) in assay [3], 616 nM (active) in [4] and 344 nM (active) in [8]. Besides, in assay [2], the Potency entry was “inactive”.
For the molecule `CCCCON=O`, the Potency result in assay [1], in assay [2], in assay [3], in assay [9], in [4] and in [8] was “inactive” each time. Besides, the Potency entry in assay [6] and in [7] was “inactive” throughout.
`CN1[C@@H]2CC[C@H]1CC(O)C2` (stereo not given in full): the Potency entry in assay [1], in assay [2], in assay [3], in assay [9], in assay [4] and in [6] was “inactive” each time. Further, the Potency entry in assay [7] is “inactive”.
As to `ClSC(Cl)(Cl)Cl`, the Potency entry in [1], in assay [2], in assay [3], in [9], in assay [4] and in assay [8] was “inactive” throughout. The Potency entry in assay [6] and in [7] was “inactive” in each case.
